FBW7 act: FBW7 E3 ligase activators, primary screen, biochemical, AlphaScreen, human | F-box/WD repeat-containing protein 7 (Homo sapiens), Q969H0 | AlphaScreen FBW7–phospho-cyclin E peptide binding, activator screen | normalized activity (activation), % at 26.1 µM | 650,000 compounds, 0.13% hits; in the data active = normalized activity above about 1.9%;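 also: purified mutant Fbw7 with reduced substrate affinity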
MITF inh: MITF inhibitors, primary screen, biochemical, AlphaScreen, human; AlphaScreen MITF homodimerization, bead proximity signal; inhibition, % at 2.6 µM; AID 1259374, 2018; 650,000 compounds, 0.91% hits; Microphthalmia-associated transcription factor (Homo sapiens), O75030; in the data active = inhibition above about 50%;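 also: 0% = vehicle wells with protein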
TEAD-YAP inh: TEAD-YAP interaction inhibition, primary screen, TEAD-YAP interaction inhibitor project, luminescence, HEK-TIYL cells. TEAD-Gal4/YAP UAS-luciferase luminescence. inhibition, % at 9.12 µM. 640,000 compounds, 1.4% hits; in the data active = inhibition above about 32%;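 also: 0% = median of test compound wells and 100% = reference inhibitor wells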
GPR151 activ: activators of human GPR151, primary screen, cell-based, PathHunter beta-arrestin, luminescence; PathHunter beta-arrestin GPR151 cells; 650,000 compounds, 1% hits; G-protein coupled receptor 151 (Homo sapiens), Q8TDV0; activation, % at 11.2 µM; in the data active = activation above about 4.9%;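 also: 0% = median of compound wells and 100% = cells with positive control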
GPR151 confirm: GPR151 activators, triplicate retest, confirmation, cell-based, PathHunter beta-arrestin, luminescence; shares compounds with GPR151 activ; GPR151 PathHunter beta-arrestin cells, 90 min; % of EA-reagent control over plate median; activation, % at 11.2 µM; 6,700 tested, under 10 active;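 active = mean percent activation across replicates above the confirmation screen cutoff of 4.91%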
GPR119 ag: GPR119 activators in beta-arrestin cells, counter-screen for GPR151 activator project, cell-based, PathHunter beta-arrestin, luminescence, triplicate; AID 1508611, 2020; shares compounds with GPR151 activ; activation, % at 11.2 µM; 6,700 compounds, 0.3% hits; 90 min; 0 = compound-well median, 100 = enzyme-acceptor control;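 active = mean percent activation in the counterscreen above 29.09%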;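 also: counterscreen on off-target GPR119 to flag nonselective hits from the GPR151 activator screen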
Target sequence (Q8TDV5 whole entry, looked up): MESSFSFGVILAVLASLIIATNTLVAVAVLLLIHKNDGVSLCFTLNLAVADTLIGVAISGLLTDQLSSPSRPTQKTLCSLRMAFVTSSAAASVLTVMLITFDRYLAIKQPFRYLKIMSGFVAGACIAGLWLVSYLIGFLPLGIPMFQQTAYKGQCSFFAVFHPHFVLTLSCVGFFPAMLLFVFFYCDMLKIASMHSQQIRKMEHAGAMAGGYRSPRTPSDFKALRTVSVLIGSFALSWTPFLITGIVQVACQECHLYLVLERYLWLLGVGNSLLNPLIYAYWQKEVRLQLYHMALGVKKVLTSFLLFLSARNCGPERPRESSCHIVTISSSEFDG
* marks the source's active call; other numbers are inactive results; / = no result shown. In the library only some 3.5% were active in any assay of this set; here they are far more common.

SMILES	FBW7 act	MITF inh	TEAD-YAP inh	GPR151 activ	GPR151 confirm	GPR119 ag
O=[N+]([O-])c1ccccc1S(=O)(=O)N1CCN(C2CCCC2)CC1	0	11	3	1	/	/
O=C(NC1CC1)c1cc(NCCCN2CCCC2=O)nc2ccccc12	0	-3	1	0	/	/
COc1cc2nc(Oc3ccccc3)nc(Nc3ccc(NC(C)=O)cc3)c2cc1OC	0	14	23	7.4*	0	0
COc1ccc(Cc2nnc(Nc3ccccc3C)[nH]c2=O)cc1	0	12	7	-1	/	/
NC(=O)CC1C(=O)N(c2ccc(Cl)cc2)C(=S)N1Cc1cccnc1 (configuration not stated)	0	7	7	5.4*	0	3
Cc1ccc(CC(CC(=O)O)C(=O)O)cc1 (configuration not stated)	0	1	-1	6.8*	-1	-14
CCN1CCN(CCC(=O)Nc2ccccc2)CC1	2	24	8	-2	/	/
CCOC(=O)C1=C(C)N=C2SCCC(=O)N2C1c1ccc(SC)cc1 (configuration not stated)	0	7	-4	0	/	/
COc1ccc(N2CCN(S(=O)(=O)c3ccccc3F)CC2)cc1	0	6	4	-1	/	/
Cc1ccc(Nc2nnc(SCC(=O)N3CCCC3)s2)cc1	0	-17	2	5.6*	0	-12
C=CCN1C(=O)S/C(=C\c2cc(I)c(O)c(OCC)c2)C1=O	1	10	-7	-1	/	/
O=C1CC(=O)Nc2cc(S(=O)(=O)N3CCn4c3nc3ccccc34)ccc2N1	0	8	-6	5.9*	0	10
C=CCSc1[nH]c(=O)c(C(=O)OCC)cc1C#N	0	-13	9	0	/	/
N#C/C(=C\c1ccc(-c2nc3ccccc3s2)o1)C(N)=O	0	9	-40	-2	/	/
COc1cc(I)cc(CNc2ccc(F)cc2)c1O	0	10	-4	5.4*	0	6
O=C(O)C1CCCN1C(=O)NC1CCCCC1 (configuration not stated)	0	12	0	4.9*	0	1
COC(F)(C(=O)Nc1nc2ccccc2s1)C(F)(F)F (configuration not stated)	0	-6	-4	-3	/	/
COc1cccc(C(=O)N2Cc3ccccc3-c3ccccc3C2=O)c1	0	-16	8	0	/	/
NC(=O)c1cc2ccccc2cc1Nc1ccnc(Nc2ccc(N3CCOCC3)cc2)c1	0	34	83*	6.5*	0	0
O=C(Nc1ccc([N+](=O)[O-])cc1Cl)c1cc(Br)ccc1O	0	5	-70	1	/	/
CCCC(=O)Nc1sc(C)c(CC)c1C(N)=O	0	-11	-2	0	/	/
Cc1c(C(=O)O)cccc1-c1ccc(/C=C(\C#N)C(=O)NCc2ccco2)o1	0	24	-21	-1	/	/
COc1cc(/C=C/c2[nH]c(=O)[nH]c(=O)c2[N+](=O)[O-])cc(OC)c1OC	0	10	-3	7.7*	-1	-4
CC(Oc1ccccc1)C(=O)Nc1ccc(F)cc1F (configuration not stated)	0	-14	7	5.3*	-1	-3
Cc1nnc(SCCCn2c(N3CCOCC3)nc3c2c(=O)[nH]c(=O)n3C)s1	0	-8	-17	6.9*	0	1
SMILES	FBW7 act	MITF inh	TEAD-YAP inh	GPR151 activ	GPR151 confirm	GPR119 ag
O=C1c2cc3ccccc3cc2C(=O)N1Cc1ccco1	0	17	9	5.8*	0	-8
O=C(Nc1nc2c(s1)CCC2C(=O)N1CCc2ccccc2C1)c1ccc(F)cc1 (configuration not stated)	0	-3	0	0	/	/
Cc1cccc(CSc2nc(=O)n3ccccc3n2)c1	0	-7	-10	5.2*	-1	0
NC(=O)c1cccc2nc3ccccc3nc12	0	1	4	8.8*	0	-8
COc1ccc(C(=O)NC(C)c2nnc(SCC(=O)Nc3ccccc3)n2C)cc1 (configuration not stated)	0	0	11	9.6*	1	3
CC(C)N(CCNc1nc(NCCN2CCOCC2)nc2c1ncn2Cc1ccc(C(F)(F)F)cc1)C(C)C	0	0	-1	6.4*	0	-3
CC(=O)N(C)c1nnc(-c2ccccn2)s1	0	8	3	7.8*	-1	7
Cc1nn(CC(=O)Nc2ccc(O)cc2)c(C)c1[N+](=O)[O-]	0	19	6	6.1*	0	2
N#C/C(=C\c1ccc(Br)c([N+](=O)[O-])c1)c1nn(-c2ccccc2)c(N)c1C#N	0	7	7	4.9*	0	6
C=CCn1c(N)c(C(=O)NCCc2ccc(OC)c(OC)c2)c2nc3ccccc3nc21	1	1	7	14*	0	-2
COc1ccc(NC(=O)c2cc(C)nc3ccccc23)cc1S(=O)(=O)N1CCCCC1	0	-2	-3	8.4*	0	9
COc1ccccc1-c1nnc(C2CCN(S(=O)(=O)c3ccccc3)CC2)o1	0	-5	0	5.8*	0	-10
CCN1CCN(Cc2ccc(OC)c(OCc3ccccc3)c2)CC1	0	13	0	-1	/	/
Nc1cccc(-c2nc3ccc(N)cc3[nH]2)c1	0	2	-9	-8	/	/
Cc1ccc(OCCCCn2cnc3ccccc3c2=O)cc1	0	10	2	5.5*	0	-4
O=C(c1ccc(F)cc1)N1CCN(Cc2ccc(Cl)cc2)CC1	0	50	16	-1	/	/
CCOC(=O)c1c(-c2ccc(F)cc2)csc1NC1=NS(=O)(=O)c2ccccc21	0	-9	9	3	/	/
CCCN(c1ccc(OCC)cc1)c1ncnc2nc[nH]c12	1	9	18	-1	/	/
O/N=C/c1ccc[n+](C/C=C/c2ccccc2)c1	0	16	3	-1	/	/
COC(=O)c1cc(C)sc1NC(=S)N1CCCCCC1	0	-8	-22	8.7*	1	-1
